High-throughput results: PubChem BioAssay, Broad Institute
The full list was thinned out, with hits kept by preference.
Glyco luc inh = blocks N-linked glycosylation in D54 reporter cells | D54 ERlucT glycosylation luciferase reporter, 24 h; percent of 100 nM tunicamycin response | reporter increase, % at 12.5 µM | hit rate 0.23% among 360,000;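 active = mean luciferase reporter signal, scaled so untreated is 0 and the glycosylation-blocking control 100, at or above a set limit in every replicate; inconclusive = mean reaches the limit but not every replicate does; inactive = mean below the limit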;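 also: luciferase carries N-glycosylation sites so blocking glycosylation raises the light; 0% = median of neutral control wells and 100% = median of 100 nM tunicamycin wells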
Rtt109 HAT inh = blocks Candida albicans Rtt109/Vps75 acetyltransferase activity. hit rate 0.16% among 330,000. inhibition, % at 34.9 µM. purified Rtt109/Vps75, ThioGlo CoA-SH fluorescence, 4 h. Q5AAJ8;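 active = inhibition of at least 50% in every replicate; inconclusive = best replicate reaches 50% inhibition but some replicates fall short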
Target sequence (Q5AAJ8 whole entry, looked up): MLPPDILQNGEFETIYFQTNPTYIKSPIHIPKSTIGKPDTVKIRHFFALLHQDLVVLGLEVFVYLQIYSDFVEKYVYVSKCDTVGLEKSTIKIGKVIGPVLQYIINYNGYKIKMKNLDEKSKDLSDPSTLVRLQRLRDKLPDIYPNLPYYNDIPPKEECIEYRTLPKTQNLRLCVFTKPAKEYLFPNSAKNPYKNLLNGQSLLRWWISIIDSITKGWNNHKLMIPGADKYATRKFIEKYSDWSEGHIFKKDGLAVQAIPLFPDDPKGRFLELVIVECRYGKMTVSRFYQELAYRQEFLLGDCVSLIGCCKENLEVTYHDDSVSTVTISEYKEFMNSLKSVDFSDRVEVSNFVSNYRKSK
DENV2 CPE rescue = inhibitors of DENV2 cytopathic effect; DENV2-infected cells, cytopathic effect rescue, plate reader; hit rate 1.7% among 350,000; CPE inhibition, % at 9.99 µM; in the data active = CPE inhibition above about 20%, passing the limit was not always enough; inconclusive = no clear call, values can overlap the other calls; tested in BHK-21 cells;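 also: 0% = median of neutral control wells and 100% = median of positive control wells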
PglD DTNB = inhibitors of Campylobacter jejuni PglD acetyltransferase. purified PglD enzyme, DTNB colorimetric CoA detection. inhibition, % at 12.5 µM. hit rate 0.098% among 360,000. AID 602405; in the data active = inhibition above about 16%, passing the limit was not always enough; inconclusive = no clear call, values can overlap the other calls
An asterisk follows results filed as active; ? = inconclusive; / = no result shown; ! = not active in a repeat.

SMILES | Glyco luc inh | Rtt109 HAT inh | DENV2 CPE rescue | PglD DTNB
C[C@@H]1CCCCO[C@@H](CN(C)C(=O)NC2CCCCC2)[C@@H](C)CN([C@H](C)CO)C(=O)c2cc(NC(=O)C3CCCCC3)ccc2O1 | / | / | 7 | -6
CCCNC(=O)N1C[C@@H](C)[C@H](OC)CN(C)C(=O)c2cc(NS(=O)(=O)CC(F)(F)F)ccc2OC[C@@H]1C | / | / | 60* | 1
O=C(C1=C[C@@H](c2ccccc2)C[C@@H](OCCCCO)O1)N1CCN(Cc2ccc3c(c2)OCO3)CC1 | -1 | 11 | 21*! | -3
O=C1[C@H](Cc2ccccc2)CCn2cc(nn2)COCC2CCCN12 (stereo partly drawn) | / | / | 2 | /
C[C@@H]1CN([C@@H](C)CO)C(=O)c2cc(C#CC3CC3)cnc2O[C@@H]1CN(C)C(=O)Nc1ccc(F)cc1 | / | / | -1 | 3
CCNc1nc(N)c(C(=O)C23CC4CC(CC(C4)C2)C3)s1 | -3 | 0 | 53* | -6
CO[C@H]1CN(C)C(=O)c2cc(NC(=O)Nc3ccccc3F)ccc2OC[C@H](C)N(Cc2ccccc2C(=O)O)C[C@H]1C | / | / | 14 | -3
C[C@H]1CN([C@@H](C)CO)C(=O)Cc2cc(NC(=O)Cn3cnnn3)ccc2O[C@H]1CN(C)Cc1ccncc1 | 3 | -2 | 1 | 1
N#C[C@@H]1[C@@H](c2ccccc2-c2ccccc2)[C@@H](CO)N1C(=O)NC1CCCCC1 | / | / | -11 | /
CCCOc1ccc2ccccc2c1/C=N/n1c(C)nnc1-n1nc(C)cc1C | 27* | -6 | / | /
CN1C(C)(C)c2ccccc2OS1(=O)=O | 3 | 0 | 25* | 6
O=C(C[C@H]1CC[C@H]2[C@@H](COC[C@H](O)CN2C(=O)Nc2ccc(F)cc2)O1)NC1Cc2ccccc2C1 | / | / | 43* | -2
C[C@@H]1CCCCO[C@H](CN(C)S(=O)(=O)c2ccccc2)[C@@H](C)CN([C@@H](C)CO)C(=O)c2cc(NC(=O)CCCN(C)C)ccc2O1 | / | / | 111* | 2
COc1cc(-c2cc3nc(NCCOc4ccccc4)ccn3n2)cc(OC)c1OC | 46* | / | 2 | 1
C[C@@H]1CCCCO[C@@H](CN(C)C(=O)CCCN(C)C)[C@@H](C)CN([C@@H](C)CO)C(=O)c2cc(NS(=O)(=O)c3ccc(F)cc3)ccc2O1 | / | / | -10 | 0
Cc1ccc(CN2CCN(C(=O)c3cccc4ccccc34)CC2)cc1 | -3 | 1 | -2 | -11
CNCCCC1c2ccccc2C=Cc2ccccc21 | -1 | 5 | 26* | -3
Cn1cc(CN(CCCN2CCOCC2)C(=S)Nc2cccc(Cl)c2)c2ccccc21 | -3 | 5 | 40* | -1
CO[C@@H]1CN(C)C(=O)c2cc(NS(=O)(=O)c3ccc(Cl)cc3)ccc2OC[C@H](C)NC[C@H]1C | / | / | -7 | 0
COc1ccccc1-c1cn(CC[C@@H]2CC[C@@H](NC(=O)C3CCC3)[C@H](CO)O2)nn1 | / | / | 2 | 0
COc1ccc(CNC(=O)N(C)C[C@@H]2OCc3ccccc3-c3ccccc3C(=O)N([C@@H](C)CO)C[C@H]2C)cc1 | / | / | -2 | 4
CCCCNc1c(-c2ccc(Sc3ccc(OC)cc3)cc2)nc2cc(C)ccn12 | -3 | -7 | 82* | -5
COC(=O)[C@@]1(Cc2ccc(F)cc2)[C@H]2c3cc(C(=O)N(C)C)n(Cc4ccc(OC(F)(F)F)cc4)c3C[C@H]2CN1C(=O)c1ccccc1 | / | / | 20* | /
Cc1c(Cl)cccc1N=Cc1ccc([N+](=O)[O-])s1 | 35* | 12 | / | 3
C[C@H]1CN([C@@H](C)CO)C(=O)Cc2cc(NC(=O)CCN3CCOCC3)ccc2O[C@H]1CN(C)Cc1ccc(C(F)(F)F)cc1 | / | / | -5 | 5
SMILES | Glyco luc inh | Rtt109 HAT inh | DENV2 CPE rescue | PglD DTNB
C[C@H]1CN([C@@H](C)CO)C(=O)Cc2cc(NC(=O)c3ccncc3)ccc2O[C@@H]1CN(C)S(=O)(=O)c1cccs1 | / | / | -3 | 5
C[C@@H]1CN([C@@H](C)CO)C(=O)c2cc(NC(=O)CCN3CCOCC3)ccc2O[C@H]1CN(C)S(=O)(=O)c1ccc(F)cc1 | / | / | -5 | -2
COc1ccc(CN(C)C[C@H]2Oc3ccc(NS(=O)(=O)c4cccs4)cc3CC(=O)N([C@@H](C)CO)C[C@@H]2C)cc1 | / | / | -6 | /
COc1ccc(N2CCc3c(C)nc4c(OC)cc(OC)cc4c32)cc1 | ? | ? | 3 | /
CC(NC(=O)c1c(N)[nH]c(C(=O)c2ccc(Cl)cc2)c1-c1ccc(Br)cc1)c1cccc2ccccc12 (stereo not drawn) | / | / | 39* | /
COc1ccc(NC(=O)CNS(=O)(=O)c2cccs2)c(OC)c1 | 2 | 63* | / | 0
CCC(=O)N(C)C[C@@H]1Oc2ncc(C#Cc3ccccc3)cc2C(=O)N([C@H](C)CO)C[C@H]1C | / | / | 19 | -2
Cc1cccc(C)c1OCC(O)Cn1ccnc1C (stereo not drawn) | 0 | 16 | 40* | 10
C[C@@H]1CN([C@H](C)CO)C(=O)Cc2cc(NC(=O)CCCCCC(=O)Nc3ccccc3N)ccc2O[C@@H]1CN(C)C(=O)Nc1ccc(C(F)(F)F)cc1 | / | / | -1 | 0
O=C(Nc1ccccc1)N[C@H]1CC[C@H](CCn2cc(C3(O)CCCC3)nn2)O[C@H]1CO | / | / | 7 | -1
Cc1ccc(N(CC(=O)NC2CCCCC2C)S(=O)(=O)c2c(C)noc2C)cc1 (stereo not drawn) | 1 | -8 | 19 | 3
O=C(C[C@H]1C[C@@H]2c3cc(NC(=O)C4CCOCC4)ccc3O[C@@H]2[C@@H](CO)O1)NCc1ccc(Oc2ccccc2)cc1 | / | / | -3 | -1
O=C(Nc1ncccc1O)c1ccc(NS(=O)(=O)c2ccc3[nH]c(=O)[nH]c3c2)cc1 | 18 | ? | -8 | 2
COc1cc(OC)cc(C(=O)OC/C(O)=C(\C#N)c2nc3ccccc3[nH]2)c1 | 0 | 3 | 60* | -3
CNC[C@@H]1Oc2ncc(-c3ccc(C)cc3)cc2C(=O)N([C@H](C)CO)C[C@H]1C | / | / | -1 | /
C[C@H](CO)N1C[C@H](C)[C@@H](CN(C)Cc2ccc(C(F)(F)F)cc2)Oc2c(NS(=O)(=O)c3ccccc3)cccc2C1=O | / | / | -10 | -1
CCOC1=C2CN(S(=O)(=O)c3ccc(C)cc3)[C@H](c3ccccc3)C[C@H]2[C@H]2C(=O)N(c3ccccc3)C(=O)[C@H]2C1 | -4 | / | 49* | 1
Cc1noc(C)c1NC(=O)N(C)C[C@H]1OCCCC[C@@H](C)Oc2ccc(NC(=O)CCC(F)(F)F)cc2C(=O)N([C@@H](C)CO)C[C@@H]1C | / | / | -8 | -2
COc1ccc(NC(=O)N(C)C[C@H]2Oc3ccc(NC(=O)CCN4CCOCC4)cc3C(=O)N([C@H](C)CO)C[C@@H]2C)cc1 | 2 | 4 | 52*! | 2
CCOC(=O)N(C)C[C@@H]1OCc2cnnn2CCCC(=O)N([C@@H](C)CO)C[C@@H]1C | 0 | / | 70*! | 2
c1ccc(-c2cc(-c3nnc4n3N=C(c3ccc5ccccc5c3)CS4)[nH]n2)cc1 | 46* | 6 | / | 5
Cc1noc(C)c1S(=O)(=O)N(C)C[C@@H]1OCCCC[C@@H](C)Oc2ccc(NC(=O)Cc3ccccc3)cc2C(=O)N([C@@H](C)CO)C[C@@H]1C | / | / | 52* | /
C[C@@H]1CN([C@@H](C)CO)C(=O)c2cc(NC(=O)Nc3ccccc3)ccc2O[C@@H]1CN(C)Cc1ccc(Oc2ccccc2)cc1 | / | / | -13 | 0
CC(C)NC(=O)N(C)C[C@@H]1Oc2ncc(C#Cc3ccc(F)cc3)cc2C(=O)N([C@H](C)CO)C[C@@H]1C | / | / | -11 | 0
CO[C@@H]1CN(C)C(=O)c2ccc(NC(C)=O)cc2OC[C@H](C)N(Cc2ccccc2C(=O)O)C[C@H]1C | / | / | -9 | -1
C[C@H]1CN([C@@H](C)CO)S(=O)(=O)c2ccc(C#CCN(C)C)cc2O[C@H]1CN(C)C(=O)C1CCC1 | / | / | 29* | 1
COCC(=O)N1CC(=O)N2[C@H](CO)[C@H](c3ccc(-c4cccnc4)cc3)[C@H]2C1 | / | / | 12 | /
